# System: VDR:RXRa (NR concentration 270 nM, RXRa partner concentration 90 nM)
# Assay: PBM binding z-score (relative to random genomic background probes); higher = stronger binding; sequences stand for … in GC…GCGATTGACAGCGTAGAATGAAGG
# Procedure: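 Protein-binding microarray (Agilent 4x180K custom design, double-stranded 60-nt probes: 5' GC cap, 34-nt variable region, 24-nt constant primer region; full probe sequence given). Purified or IVT nuclear receptor:RXRα heterodimers (3:1 NR:RXRα, mostly 270:90 nM) or homodimers were incubated for 1 h in PBS with 2% milk and no ligand, then detected with Alexa488 antibodies. Fluorescence from o1-orientation probes (~5 replicates averaged) was converted to z-scores against 500 random hg19 background probes. Variable regions are seed direct-repeat (DR0–DR5) sites, all their single-nucleotide variants and half-site ablations.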
row,Sequence,PBM binding z-score
1,TGAATGAGGTTAAAGATCAGTGAACGTGGCGTCG,1.62
2,TCTAGTTGGTCAAAGGTCATACACTCGAAATGCG,5.38
3,GCTATTAGTTGAAAGGGCTACCGAATGATTCTCG,-0.406
4,AGAATGAGGTTCTTAAGATCAGGGAATTGCGGTC,0.0724
5,AGAATGAGGTTAAGAACAGGGAAACAGAATACAT,1.04
6,ACTCGGAGGAGAAAGGTCAGAGCTACGCCAGTGA,2.16
7,CGTCCAAGGTCAAAGGTCAGTTAAGAGATGACGG,6.49
8,TCTCGGATGACACGAAGGTCAGAGCTTTCCAGAG,1.46
9,CCTAGTTGGTCAAGGTCACACGCGCTATAGGTAC,4.29
10,AAAACGAGGGCACGCTGAGTTGATAGCAGAGTAG,2.53
11,GGAAAGAGGGCAAGTTGATAGCAGAGTTTGATGG,1.24
12,TCTTGTAGATCAACAGGAAGTTAAGAAAGATCGA,-0.0912
13,CGTCAAAGTTCAAGGTAACGTTACAGAAAGCAGC,3.97
14,CCTGGTTGGTCAAGGTCACACACGCTATAGGTAC,4.37
15,CACGAAAGGTCGTGCTCAGGTGAGTATACCAAAC,3.51
16,CCTATTAGTTGACCACAAGGGCAACCGAAGCTCG,0.807
17,AGAATGAGGTTGTACGTAGATCAGGGAAGAAAGT,0.177
18,GATACAGGGTCAGCTAGAAGCCAGAGTATGGAAA,2.11
19,CGAACTAGGTCATAGACAGGACAGTGAATAGTAA,1.78
20,ATCGAAAGGTCGAGCTGAGTATAGAGAAAGGGAA,2.53

row,Sequence,PBM binding z-score
1,ACTTACGGGTCCACGAGGTTATAGCACGCGTATA,3.52
2,AGAATGAGGTTATTAAGATCAGGGACTTGCGGTC,2.47
3,TAGCCTAGGTCATTGCGCCAGTATAGTACGCATC,2.33
4,ACTATTAGTTGAGACGAGGGCGACCGATAGGTTG,0.133
5,TCGAGTTGGTCACGGAGGTCACACACGACGGGTA,5.91
6,ATAGGTAGGTTATCGGGTCATTCAGTTTGCGCAT,5.32
7,TCTTGTAGATCAATAGAGGGTAAGAAAGTGCGCT,0.717
8,CGTCCATGGTCAATGCTAGGTCAGTGAAAGCATT,0.204
9,CCTTACGGGACACTGACAGGTTATAGCATTTGGA,-0.00746
10,CAAACTACGTCAAAGGTCAAAGTCGAGCCAACCA,5.02
11,CAAACTAGGTCAAGAGGTAAAAGTCCGCTTCCCG,2.17
12,GCTATTAGTTGAAACGGCAACCGAATGATTCTCG,-0.413
13,TCATATAGGTAAAAGGTGAAAGTGGGTGTGGTAA,2
14,ATATGTAGGTTACGGGTCATTCAGGTTGGTTCGC,4.76
15,TGAATGAGGTTATAAGATCAGGGACCGTTGCAAA,1.25
16,AGAATGAGGTTTCCAAAGATCAGGGAAACGCTTG,-0.555
17,GCTCGGAGGACAAGGTCAGAGCTTTGTCCGTAGA,1.34
18,CCTAGCAGACCAGGGTCACTCAAGCATTTCGCTT,2.69
19,CCGACTGGGGCATTAGGTTACCATAAGCCAGCCC,-0.353
20,CATACAGGGTCAGCTAGGCGAGAGTAGGGACGGC,2.57
